Source: PubChem BioAssay
Shown is part of a subset that was picked to be rich in hits.
Tg IFNy HTS: T. gondii growth inhibition under IFN-gamma; Toxoplasma gondii growth in IFN-gamma-treated host cells; stronger effect = lower value; activity change, negative = inhibition, % (no concentration beside the values); 3.8% of 69,000 active; in the data active = activity change below about -70%, passing the limit was not always enough;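 also: host cells are HeLa cells infected with Toxoplasma gondii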
Numbers without * were called inactive.

`Cc1ccccc1-c1noc(-c2cccc(NC(=O)CCN3CCCO3)c2)n1` gave Tg IFNy HTS 167.
CSc1ccc(C2c3[nH]c4ccccc4c3CCN2C(=O)c2ccc(N(C)C)cc2)cc1 (stereo not drawn) was read as Tg IFNy HTS -53.
Screening O=C(CCn1nnc2ccccc21)Nc1nnc(COc2ccc(F)cc2)s1 returned Tg IFNy HTS -69.
COc1cc(NC(=O)c2cncc(Br)c2)c(OC)cc1Cl was read as Tg IFNy HTS 4.
O=C(Cn1c(=O)cc(-c2nc(C3CC3)no2)c2ccccc21)NCCC1=CCCCC1 was read as Tg IFNy HTS -84*.
COc1ccc(C2(CNC(=O)C3CCN3C3CCCCC3)CCOCC2)cc1 (stereo not drawn) was read as Tg IFNy HTS 9.
For C[C@]12CCC3c4ccc(OS(=O)(=O)O)cc4CCC3C1CCC2=O (stereo partly drawn) the results were Tg IFNy HTS 17.
For Cc1ccc(NC(=O)CC(=O)NCCN2CCCC2)cc1Cl the results were Tg IFNy HTS 0.
Screening CC(=O)O[C@@H]1CC[C@@]2(C)C(CC[C@]3(C)C2C(=O)C=C2[C@@H]4[C@@H](C)[C@H](C)CC[C@]4(C)CC[C@]23C)[C@@]1(C)C(=O)O (stereo partly drawn) returned Tg IFNy HTS -40.
`Cc1ccc(C(=O)NCCc2sc(-c3cccc(F)c3)nc2C)cc1` gave Tg IFNy HTS -1.
Screening O=C(Cn1ncc2c(N3CCN(c4ccccn4)CC3)ncnc21)Nc1cccc(Br)c1 returned Tg IFNy HTS -99*.
Cc1ccc(C(=O)N2CCc3c([nH]c4ccccc34)C2c2ccc(F)cc2)cc1 (stereo not drawn) was read as Tg IFNy HTS -19.
For CC1CCN(c2ncnc3c2cnn3CC(=O)NCc2cccnc2)CC1 the results were Tg IFNy HTS 167.
`COc1ccc2[nH]cc(CCNC(=O)CN3C(=O)CSc4cccn4-c4ccccc43)c2c1` gave Tg IFNy HTS 45.
Clc1ccc(C(Cn2ccnc2)OCc2ccc(Sc3ccccc3)cc2)c(Cl)c1 (stereo not drawn) was read as Tg IFNy HTS -78*.
Screening Cc1occc1C(=O)N1CC[C@H]2[C@@H]1CCN2CC1CCOCC1 returned Tg IFNy HTS 126.
Screening CN(C)c1nc(N2CCCC2)nc2c1CCN(Cc1ccoc1)CC2 returned Tg IFNy HTS -46.
For Brc1c(NC2=NCCN2)ccc2nccnc12 the results were Tg IFNy HTS 11.
Screening Cc1cc(Cc2c(F)cccc2F)cc(C2CCN(C(=O)CC3CCCCO3)CC2)n1 (stereo not drawn) returned Tg IFNy HTS -20.
O=C([C@H]1CCCO1)N1CCOC2(CCCN(c3cccc(F)c3)C2)C1 (stereo partly drawn) was read as Tg IFNy HTS 5.
`CN(C)CCNC(=O)c1nc2c(o1)CN(Cc1ccccc1)C2` gave Tg IFNy HTS 5.
`CN(C)S(=O)(=O)c1ccc2c(c1)cc(C(=O)NCCc1ccco1)n2Cc1ccncc1` gave Tg IFNy HTS 22.
For O=C(C#Cc1ccccc1)Nc1ccc(OC(F)(F)F)cc1 the results were Tg IFNy HTS -59.
Screening CCOc1ccc(NC(=O)CN2C(=O)CCc3cc(S(=O)(=O)N4CCCC4)ccc32)cc1 returned Tg IFNy HTS 32.
`COc1ccc(S(=O)(=O)Nc2ccc3c(c2)C(=O)N([C@H](C)CO)C[C@@H](C)[C@H](CN(C)Cc2ccc(C(F)(F)F)cc2)OCCCC[C@H](C)O3)cc1` gave Tg IFNy HTS -101*.
Screening CCN(C)c1ncnc2c1CCN(c1ccc(C)nn1)CC2 returned Tg IFNy HTS -14.
`COc1ccc2nc(C)cc(SCC(=O)c3ccc(Cl)cc3)c2c1` gave Tg IFNy HTS 124.
Cc1cccc(CN2C[C@H]3[C@H](C(=O)N4CCOCC4)CCS(=O)(=O)[C@H]3C2)c1 was read as Tg IFNy HTS -1.
For Cc1cccc(C2(O)C(=O)N(Cc3nc(-c4ccccc4)oc3C)c3ccccc32)c1 (stereo not drawn) the results were Tg IFNy HTS -36.
CC(=O)Nc1sc2c(c1C#N)CCc1ccccc1-2 was read as Tg IFNy HTS -90*.
For Cn1ncc(-c2nc(-c3ccc(Cl)cc3)cs2)c1N the results were Tg IFNy HTS -83*.
CN(C)CCN1[C@@H]2CCN(C(=O)[C@H]3CCCO3)CC[C@@H]2Oc2ccccc2S1(=O)=O was read as Tg IFNy HTS 2.
Screening Cc1ccc(CN2CCOCC3(CCN(Cc4nccn4C)C3)C2)s1 (stereo not drawn) returned Tg IFNy HTS 52.
c1ccc(OCC23CCCOC2CCN(Cc2ccncc2)C3)nc1 (stereo not drawn) was read as Tg IFNy HTS 102.
Screening COCCN(Cc1cnn(C)c1)C(=O)c1c(C)nn(-c2ccc(F)cc2)c1C returned Tg IFNy HTS -53.
Cc1ccc(C2CC(=O)c3c(S(C)=O)sc(C#N)c3C2)cc1 (stereo not drawn) was read as Tg IFNy HTS -61.
`COc1cccc(C(CNS(=O)(=O)N2CCC(C)CC2)N2CCCC2)c1` (stereo not drawn) gave Tg IFNy HTS 9.
O=C(COc1ccccc1)N1CCC2(CC1)CNS(=O)(=O)c1ccccc1OC2 was read as Tg IFNy HTS -35.
For C[C@H](CO)N1C[C@H](C)[C@H](CN(C)Cc2ccc(-c3ccccc3)cc2)Oc2ccc(N(C)C)cc2CC1=O the results were Tg IFNy HTS -83*.
For O=C(NCc1ccccc1)c1c(O)c2cccnc2[nH]c1=O the results were Tg IFNy HTS 8.
For Cc1ccc2nc(Cc3ccc(NC(=O)CCc4nc5ccccc5[nH]4)cc3)[nH]c2c1 the results were Tg IFNy HTS 223.
`CN(Cc1cccc(Cl)c1)c1nc(-c2cccnc2)nc2c1cnn2C` gave Tg IFNy HTS -82*.
Fc1ccc(Cn2ncc3c2CN(c2nnnn2-c2ccccc2)C3)cc1 was read as Tg IFNy HTS -10.
`CN1CCC2(CC1)OCCN(Cc1cccnc1)c1ccccc12` gave Tg IFNy HTS -39.
Screening COc1ccccc1-n1c(SCC(=O)Nc2nc(C)c(C)s2)nc2cccnc21 returned Tg IFNy HTS -10.
Screening O=C(NCCc1csc(-c2ccccc2)n1)c1ccc(Cl)cc1 returned Tg IFNy HTS 399.
`CC1CCN(S(=O)(=O)c2ccc3c(c2)CCC(=O)N3CC(=O)Nc2cccc(F)c2)CC1` gave Tg IFNy HTS -11.
For C=CCNc1ccccc1C(=O)N1Cc2ccccc2CC1C(N)=O (stereo not drawn) the results were Tg IFNy HTS -3.
Cc1nc(-c2cc(C(=O)NCCN(C)C)c3ccccn23)cn1-c1ccccn1 was read as Tg IFNy HTS 6.
Screening Cc1cc2cc3c(cc2n2c(=O)n(Cc4ccccn4)nc12)OCO3 returned Tg IFNy HTS -45.
Screening Cc1occc1C(=O)N1CCOCC2(CCN(Cc3nccn3C)C2)C1 (stereo not drawn) returned Tg IFNy HTS -78*.
For CCn1c(-c2cc(NC(=O)c3ccncc3)n[nH]2)cc2c(OC)cccc21 the results were Tg IFNy HTS -103*.
`Cc1nc2nnc3ccc(C(=O)Cc4ccccn4)cc3c2n1Cc1ccccc1` gave Tg IFNy HTS -35.
Screening CC(=O)N1CCCc2cc(S(=O)(=O)NCc3cc(CC(C)C)no3)ccc21 returned Tg IFNy HTS -37.
`CN(C)Cc1cc(-c2ccc(CNC(=O)CN3CCOCC3)cc2)nn1C` gave Tg IFNy HTS 18.
Screening Cc1ccc(C)n1NC(=O)c1ccccc1O returned Tg IFNy HTS -95*.
Screening CCCCNC(=O)CCC1N=C2c3ccccc3N=C(SCc3cc(=O)n4cc(Cl)ccc4n3)N2C1=O (stereo not drawn) returned Tg IFNy HTS 3.
